Source: the supplement of paper PMC11219838
Values without a mark were called inactive.

system: Caenorhabditis elegans L1 (N2); test: survival and reproduction score of C. elegans L1 (0: 0-10 living worms, 1: 11-20, 2: 21-50, 3: >50, 4: overgrown) (score 0-4); higher = more worms, less nematicidal, active = 1 or less; extreme values may be limits of the assay; conditions: 60 µM; 6 days; temperature: 20 °C
Procedure, shortened: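 After compound was pinned to 60 µM final (0.6% v/v DMSO) into wells with roughly 20 synchronized C. elegans N2 L1s and E. coli HB101 in liquid NGM, the sealed 96-well plates were shaken at 200 rpm for 6 days at 20 °C. Under a dissection microscope, survival and reproduction were graded ordinally by living worms per well. A grade of 0 stood for 0–10 worms and 4 for overgrown, starved wells; two biological replicates were averaged.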

Compound	survival and reproduction score
Cc1ccc(-c2noc(-c3ccc(C)cc3Cl)n2)cc1	4
Cc1cccc(-c2noc(-c3cccc(Br)c3)n2)c1	4
Cc1ccc(OCc2nc(-c3ccc(Br)o3)no2)cc1C	4
CCOc1ccc(NC(=O)CSc2nnc(-c3ccccc3Cl)o2)cc1	4
Brc1ccc(CSc2nnc(-c3ccco3)o2)cc1	0 (active)
Cn1c(SCc2nc(-c3cccs3)no2)nnc1-c1ccco1	4
CCOc1ccccc1NC(=O)CSc1nnc(-c2ccccc2)o1	4
c1ccc(COc2cccc(-c3nc(-c4ccncc4)no3)c2)cc1	4
O=C(Nc1cccc(-c2noc(COc3ccccc3)n2)c1)c1cccs1	4
Cc1ccc(NC(=O)CSc2nnc(-c3ccccc3)o2)cc1F	4
COc1ccccc1-c1nnc(SCc2ccccc2C)o1	4
CC(C)CCC(=O)Nc1ccccc1-c1nc(-c2ccncc2)no1	4
COc1ccc(-c2nnc(SCC(=O)Nc3ccc(C(C)C)cc3)o2)cc1	4
O=C(CSc1nnc(-c2ccccc2)o1)Nc1cccc(Cl)c1	4
Cc1ccc(OCc2nc(-c3ccccc3Cl)no2)cc1C	2
Cc1ccc(-c2noc(-c3cccc(Br)c3)n2)cc1	4
COc1ccc(Cl)cc1-c1noc(-c2cccc(C)c2)n1	4
Brc1ccc(OCc2nc(-c3ccncc3)no2)cc1	4
Cc1cc(C)cc(NC(=O)CSc2nnc(-c3ccccc3)o2)c1	4
